CHO-K1 Ca PAM: nonselective calcium activators in parental CHO-K1 cells, primary screen, counter-screen for M1 PAM project, cell-based, Fluo-8 calcium fluorescence, full deck, 1536-well; 360,000 tested, 0.02% active; ATP EC20; 0% at ATP EC20, 100% at ATP max; activation, % at 3 µM;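 active = activation above the run cutoff, the mean activation of all test compounds plus 3 SD, cut at about 40% in these data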;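 note: peak over basal fluorescence ratio in a 140 s read after ATP addition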
CHO-K1 Ca antag: counter-screen for M1 antagonists: effect in parental CHO-K1 cells | ATP-induced calcium, Fluo-8 fluorescence | inhibition, % at 3 µM | 360,000 tested, 0.6% active | AID 602250;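 active = inhibition above a per-plate cutoff, the plate's mean sample inhibition plus 3 SD, cut at about 24% in these data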
CHRM1 agonist: human M1 muscarinic receptor agonists, primary screen, Fluo-8 calcium fluorescence, CHO-K1 cells, HTS; activation, % at 3 µM; CHO-K1 hM1, agonist mode; 0% DMSO, 100% acetylcholine EC100; Muscarinic acetylcholine receptor M1 (Homo sapiens), P11229; AID 588814, 2011; 360,000 tested, 0.33% active;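 active = activation above the run's mean compound activation plus 3 SD, cut at about 16% in these data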;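 note: peak over basal fluorescence ratio within a 140 s kinetic read after compound addition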
Target sequence (P11229 whole entry, looked up): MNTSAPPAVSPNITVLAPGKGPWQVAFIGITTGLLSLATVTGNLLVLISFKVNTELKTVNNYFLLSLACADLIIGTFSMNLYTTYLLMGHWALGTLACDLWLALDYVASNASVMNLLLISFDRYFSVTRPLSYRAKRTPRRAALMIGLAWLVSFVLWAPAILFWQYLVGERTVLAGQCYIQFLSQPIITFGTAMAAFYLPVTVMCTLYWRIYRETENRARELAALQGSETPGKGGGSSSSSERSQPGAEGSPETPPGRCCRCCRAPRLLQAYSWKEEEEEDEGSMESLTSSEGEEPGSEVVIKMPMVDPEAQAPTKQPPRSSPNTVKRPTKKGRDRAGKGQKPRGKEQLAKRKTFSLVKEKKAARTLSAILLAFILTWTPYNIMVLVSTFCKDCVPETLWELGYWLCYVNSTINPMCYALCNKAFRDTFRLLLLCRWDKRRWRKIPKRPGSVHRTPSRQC
CHRM1 PAM: human M1 muscarinic receptor positive allosteric modulators, primary screen, CHO-K1 cells, Fluo-8 calcium fluorescence, 1536-well. Muscarinic acetylcholine receptor M1 (Homo sapiens), P11229. CHO-K1 hM1, ACh EC20; 0% = ACh EC20, 100% = maximal ACh. activation, % at 3 µM. 360,000 tested, 0.088% active. AID 588819, 2011; in the data active = activation above about 19%, passing the limit was not always enough
M1 antag: human M1 muscarinic receptor antagonists, primary screen, CHO-K1 cells, Fluo-8 calcium fluorescence, 1536-well | AID 588852, 2011 | CHO-K1 hM1, ACh EC80 antagonist | 360,000 tested, 1.3% active | Muscarinic acetylcholine receptor M1 (Homo sapiens), P11229 | inhibition, % at 3 µM;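 active = percent inhibition above its own plate's cutoff, namely the mean of that plate's compound wells plus 3 SD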;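 note: peak over basal fluorescence ratio during 140 s after agonist addition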
CHO-K1 Ca ag: counter-screen for M1 agonists: effect in parental CHO-K1 cells; AID 602248, 2012; 360,000 tested, 0.48% active; activation, % at 3 µM; Fluo-8 calcium fluorescence; scaled to maximal ATP response, vehicle zero; in the data active = activation above about 15%;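 note: untransfected CHO-K1 host cells lacking M1 receptor as counterscreen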
Numbers stand for hits; – = inactive. This is a sample that favours compounds with a hit; in the whole collection about 2.3% have one here.

SMILES	CHO-K1 Ca PAM	CHO-K1 Ca antag	CHRM1 agonist	CHRM1 PAM	M1 antag	CHO-K1 Ca ag
CN(C)S(=O)(=O)c1cccc(NC(=O)CNc2cccc(S(=O)(=O)N3CCCCC3)c2)c1	–	–	–	–	–	–
O=C(NCC(c1ccco1)N1CCCC1)c1ccc(S(=O)(=O)Nc2ccc(F)cc2)cc1 (centres undefined)	–	–	–	–	50	–
CC1(C(=O)NS(=O)(=O)c2ccccc2Cl)CCN1C(=O)c1cccc2ccccc12 (centres undefined)	–	–	–	–	–	–
CCC(C(=O)NC1CCCCC1)n1c(SCc2cccc(C)c2)nc2ccncc21 (centres undefined)	–	–	–	–	–	–
Cc1cc2ncn(C3CC(=O)N(Cc4ccccc4)C3=O)c2cc1C (centres undefined)	–	–	–	–	–	17
CCOC(=O)c1[nH]c2ccc(OC)cc2c1NC(=O)CN1CCc2ccccc2C1	–	–	–	–	23	–
CN(C)CCOC(C1CCCCC1)C1CCCCC1	–	–	–	–	48.9	–
CN(C)S(=O)(=O)c1ccc(C(=O)NC(=O)CSc2nncs2)cc1	–	–	–	–	–	–
COc1ccccc1C1c2[nH]c3ccccc3c2CCN1Cc1cnc(C)s1 (centres undefined)	–	–	–	–	–	–
O=C(Nc1nnc(-c2ccc3c(c2)CCCC3)o1)c1ccccc1	–	–	17	–	–	–
O=C(COc1ccc2ccccc2c1)Nc1ccncc1	–	24.1	–	–	–	–
CCN(C1CCCCC1)S(=O)(=O)c1ccc(S(=O)(=O)NCc2ccncc2)cc1	–	–	–	–	35.3	18.1
O=C1NC[C@H](c2ccccc2)OC(=O)[C@H](Cc2ccc(F)cc2)C/C=C\C[C@H]1CC(=O)N(CCO)Cc1ccccc1	–	–	–	–	42	–
COc1ccccc1N(C)C(=O)c1cc(S(=O)(=O)N2CCCC2)cn1C	–	–	–	–	–	–
Nc1nc2c(nc(SCc3ccccc3Br)n2C2OC(CO)C(O)C2O)c(=O)[nH]1 (centres undefined)	–	–	–	–	–	–
CCN(c1ccc(NC(=O)CSc2ccc3c(c2)OCCO3)cc1)C(C)C	–	–	–	–	81.5	–
CC(NC(=O)Nc1ccc(Cl)cc1)c1ccccc1 (centres undefined)	–	–	–	–	–	29
OC(COc1cccc2ccccc12)CN1CCN(c2cccc(Cl)c2)CC1 (centres undefined)	–	–	–	–	–	21
COc1cnn(-c2ccc(C)cc2)c(=O)c1Br	–	–	–	–	–	–
COc1cc(OC)cc(C(=O)Nc2cccc3cccnc23)c1	–	–	–	–	–	–
CCOC(=O)Cc1csc(NC(=O)c2cc(-c3ccncc3)nc3ccccc23)n1	–	–	–	–	36	–
CN(C)c1nccc(N(Cc2ccccc2)Cc2ccccc2)c1C#N	–	–	–	–	54.7	–
C(#Cc1c(-c2ccsc2)sc2ccccc12)c1ccsc1	–	–	–	–	–	–
COc1ccc(Cl)cc1-c1nc(SCC(=O)NCC2CCCO2)n[nH]1 (centres undefined)	–	–	–	–	–	–
CC1(Oc2cccc(C#N)c2)CCN(Cc2csc3ccccc23)C1 (centres undefined)	–	–	–	–	–	–
SMILES	CHO-K1 Ca PAM	CHO-K1 Ca antag	CHRM1 agonist	CHRM1 PAM	M1 antag	CHO-K1 Ca ag
COc1cc(-c2coc3c(C(=O)NCc4ccc(OC)c(OC)c4)cccc23)ccc1O	–	–	–	–	30	15
CCOC(=O)c1[nH]ncc1CN1CCCC(C(=O)c2ccc(SC)cc2)C1 (centres undefined)	–	–	–	–	–	–
Cc1cc(NC(=O)CS(=O)c2cn(Cc3cccc(Cl)c3)c3ccccc23)no1 (centres undefined)	–	–	23	–	–	–
CCn1c(SCC(=O)Nc2ccc3[nH]c(=O)[nH]c3c2)nc2ccccc21	–	–	–	–	49.5	–
CCCCN(C)CCNC(=O)CCn1nc(-c2ccc(C)cc2)ccc1=O	–	–	–	–	–	–
Cc1cc(C)c(C(=O)c2ccc(C(=O)N3CCCCC3)cc2)c(C)c1	–	–	36.5	–	–	28.4
O=C(OCC(=O)N1CCC(Cc2ccccc2)CC1)c1ccc(O)cc1	–	–	–	–	–	–
CC(C)(C)OC(=O)NCCCC[C@@H](C(=O)NCCCCCCCCCCC(=O)N1CCN(C(=O)OC(C)(C)C)CC1)n1cc(CCO)nn1	–	–	–	–	–	–
CCN(CC)CCN(C)Cc1nc(C(c2ccccc2)c2ccccc2)no1	–	–	–	–	75	–
O=C(Nc1nc(-c2ccccc2)cs1)c1ccccc1NS(=O)(=O)c1ccc(F)cc1	–	31.6	–	–	41.7	–
Cc1cc(NC(=O)CS(=O)(=O)c2cn(Cc3ccccc3Cl)c3ccccc23)no1	–	–	–	–	–	–
COc1ccc(NS(=O)(=O)c2ccc(OCC(=O)N3CCOCC3)cc2)cc1	–	–	–	–	–	–
COCc1nc(-c2ccc(-c3ccccc3)nc2OC)no1	–	–	–	–	–	–
Cc1ccc(NS(=O)(=O)c2ccc(C(=O)NCc3ccncc3)cc2)cc1	–	–	18	–	–	15
O=C(c1cc(COc2ccc3ncccc3c2)on1)N1CCCC(O)C1 (centres undefined)	–	–	–	–	–	–
C[C@@H]1CN([C@H](C)CO)S(=O)(=O)c2ccc(Br)cc2O[C@H]1CN(C)C(=O)Nc1ccccc1	–	–	–	–	–	–
O=C(CNCc1ccc(Cl)cc1)Nc1ccc2c(c1)OCCO2	–	–	–	–	–	22
O=C(NC(=O)c1c(F)cccc1F)Nc1cccc(Oc2ncc(Cl)cn2)c1	–	–	–	–	–	–
CCN(CC(=O)NC1CCS(=O)(=O)C1)S(=O)(=O)c1ccc(Cl)c(C(F)(F)F)c1 (centres undefined)	–	–	–	–	–	–
C/C(=N\N1C(=O)CSC1=S)c1ccc(Br)cc1	–	–	–	–	–	18.9
COc1ccc(CCn2c(C(C)C)nc3c(c(=O)c4ccccc4n3C)c2=O)cc1	–	–	–	–	39.0	–
COc1cccc(N=Nc2ccc(O)c3ncccc23)c1	–	35	24	–	40	41
CN1/C(=C\C(=O)CSc2ncn[nH]2)C(C)(C)c2ccccc21	–	26	–	–	–	–
Cc1ccnc(NC(=O)c2ccc(NS(=O)(=O)/C=C/c3ccccc3)cc2)c1	–	–	–	–	–	–

Screening results deposited in PubChem by The Scripps Research Institute Molecular Screening Center.
